In PubChem BioAssay (EPA / NIEHS):
Results filed as inconclusive are left out. Activity calls are given as the source filed them. Rule for the calls: active = hit-call score of the fitted dose curve at least 0.9, where 1 is the maximum; inconclusive = response in the unintended direction; inactive = score below 0.9.

read-out: Cytochrome P450 2B6 (Homo sapiens) (UniProt P20813); assay: CLD_CYP2B6_48hr: CellzDirect (CLD) Gene Expression Assay for xenobiotic metabolism (CYP2B6) at 48 hours (AID 2283699);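 note: actives raise transcript level above DMSO so potency reflects induction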
Procedure: CLD_48hr is a cell-based, multiplexed-readout assay that uses hepatocyte, a human liver primary cell, with measurements taken at 48 hours after chemical dosing in a 96-well plate.CLD_CYP2B6_48hr is one of 16 assay component(s) measured or calculated from the CLD_48hr assay. It is designed to make measurements of mRNA induction, a form of inducible reporter, as detected with chemiluminescence signals by Quantitative Nuclease Protection Assay (qNPA) technology.Data from the assay component CLD_CYP2B6_48hr was analyzed at the endpoint, CLD_CYP2B6_48hr, in the positive analysis fitting direction relative to DMSO as the negative control and baseline of activity. Using a type of inducible reporter, gain-of-signal activity can be used to understand changes in the reporter gene as they relate to the gene CYP2B6. Furthermore, this assay endpoint can be referred to as a primary readout. To generalize the intended target to other relatable targets, this assay endpoint is annotated to the cyp intended target family, where subfamily is xenobiotic metabolism.
Human hepatocyte cultures were treated daily for two consecutive days with fresh dosing solutions containing appropriate concentrations of the 320 ToxCast chemicals (chemical identities were blinded to CellzDirect and other ToxCast collaborators), vehicle control (0.2% DMSO), and positive control inducers as summarized in Table 1. Due to the large number of treatment groups and chemicals examined, the ToxCast chemicals were divided into two groups (spanning two independent cultures of hepatocytes from separate donor preparations (Hu778: ToxCast plates 1 and 2; Hu776: ToxCast plates 3 and 4). Each preparation of human hepatocyte cultures was treated with respective vehicle control, medium only control, set of six positive controls/reference chemicals for the five hepatic receptor pathways, and a subset of eight of the ToxCast chemicals (indoxacarb, pyrithiobac-sodium, norflurazon, cyhalofop-butyl, methomyl, thiram, acetochlor, and propiconazole). These replicate data, coupled with internal replicates designed within the blinded ToxCast chemical library, provided additional data to evaluate interindividual differences between hepatocyte preparations and their potential impact on chemical profiles.Cell morphology and integrity were evaluated using phase-contrast microscopy as an indicator of hepatocyte cell health (Tyson & Green, 1987). Cultures for each treatment group (i.e., media, vehicle [0.2% DMSO], positive control inducers [multiple concentrations], and the ToxCast chemicals [multiple concentrations]) were observed and cell morphology was assessed relative to vehicle control cultures at each harvest time point (0, 6, 24, or 48 h). […] Images were evaluated at the conclusion of the study to assess changes in cell integrity and account for the effects of chemical exposure on uncharacteristic changes in concentration-dependent gene expression profiles. The results from these determinations of apparent cytotoxicity were annotated (yes/no) alongside the corresponding qNPA data for reference.At the conclusion of each treatment period, hepatocyte cultures (96-well) were washed with 1 volume of HBSS, lysed by addition of 25 ul ArrayPlate lysis buffer (HTG, Tucson, AZ), and 70 ul/well of Denaturation Oil, denatured by incubation at 95C for 10 min, and frozen at approximately -70C until analysis by nuclease protection assay (qNPA) (Roberts et al., 2007). For qNPA analysis, cell lysates were thawed at 50C for approximately 30 min, qNPA probes were added, and samples were incubated at 95C for 10 min to begin the detection process by denaturing the target RNA, dissociating the duplexes and secondary structure hybridization. At the conclusion of the hybridization period, S1 nuclease reagent was added to each sample to digest all nonprotected nucleotides at 50C for 60-90 min. […]

**Q.** `Oc1ccc(Cl)cc1Cc1ccccc1` was tested. Which outcome did it give?
**A.** inactive

**Q.** Which AC50 does the source give for `CCC(C)(NC(=O)c1cc(Cl)c(C)c(Cl)c1)C(=O)CCl` (stereo not given) here?
**A.** 0.403 nM (active)

**Q.** `C[C@H]1[C@H](c2ccc(Cl)cc2)SC(=O)N1C(=O)NC1CCCCC1` was tested. Which AC50 did it give?
**A.** 1900 nM (active)

**Q.** Which outcome does the source give for `COc1cc(OC)nc(NC(=O)NS(=O)(=O)c2cc(NC=O)ccc2C(=O)N(C)C)n1` here?
**A.** inactive

**Q.** `CNC(=O)/C=C(\C)OP(=O)(OC)OC` was tested. Which outcome did it give?
**A.** inactive

**Q.** With `C#CCN1C(=O)COc2cc(F)c(N3C(=O)C4=C(CCCC4)C3=O)cc21` as the compound, how does the AC50 read?
**A.** 652 nM (active)

**Q.** `COC(=O)c1ccccc1S(=O)(=O)NC(=O)N(C)c1nc(C)nc(OC)n1` was tested. Which outcome did it give?
**A.** inactive

**Q.** With `O=C(NC(=O)c1c(F)cccc1F)Nc1ccc(OC(F)(F)C(F)OC(F)(F)F)c(Cl)c1` (stereo not given) as the compound, how does the outcome read?
**A.** inactive

**Q.** `CCS(=O)(=O)c1cccnc1S(=O)(=O)NC(=O)Nc1nc(OC)cc(OC)n1` was tested. Which outcome did it give?
**A.** inactive

**Q.** For `O=C(O)CCCOc1ccc(Cl)cc1Cl`, which outcome is on record?
**A.** inactive

**Q.** How did the AC50 turn out when `Cc1[nH]c(=O)n(C(C)(C)C)c(=O)c1Cl` was run?
**A.** 4850 nM (active)

**Q.** Which AC50 does the source give for `COc1nn(CSP(=S)(OC)OC)c(=O)s1` here?
**A.** 655 nM (active)

**Q.** For `CCc1ccc(C(=O)NN(C(=O)c2cc(C)cc(C)c2)C(C)(C)C)cc1`, which AC50 is on record?
**A.** 2180 nM (active)

**Q.** For `CCOc1nc(NC)nc(NC(=O)NS(=O)(=O)c2ccccc2C(=O)OC)n1`, which outcome is on record?
**A.** inactive

**Q.** `CC(C)(C)C(O)C(Oc1ccc(Cl)cc1)n1cncn1` (stereo not given) was tested. Which AC50 did it give?
**A.** 3180 nM (active)

**Q.** Which outcome does the source give for `O=[N+]([O-])/N=C1\NCCN1Cc1ccc(Cl)nc1` here?
**A.** inactive

**Q.** `O=S(=O)(O)C(F)(F)C(F)(F)C(F)(F)C(F)(F)C(F)(F)C(F)(F)C(F)(F)C(F)(F)F` was tested. Which outcome did it give?
**A.** inactive

**Q.** Which outcome does the source give for `COP(=O)(OC)OC=C(Cl)Cl` here?
**A.** inactive

**Q.** With `CC(C)(C)C(O)/C(=C\c1ccc(Cl)cc1Cl)n1cncn1` (stereo not given) as the compound, how does the AC50 read?
**A.** 983 nM (active)

**Q.** For `CCOCN(C(=O)CCl)c1c(C)cccc1CC`, which AC50 is on record?
**A.** 509 nM (active)

**Q.** With `CCC(C)(C)C(=O)OC1=C(c2ccc(Cl)cc2Cl)C(=O)OC12CCCCC2` as the compound, how does the outcome read?
**A.** inactive

**Q.** `CC(C)N(C(=O)COc1nnc(C(F)(F)F)s1)c1ccc(F)cc1` was tested. Which AC50 did it give?
**A.** 10900 nM (active)

**Q.** For `OCCOc1ccccc1`, which outcome is on record?
**A.** inactive

**Q.** With `O=C(O)C(F)(F)C(F)(F)C(F)(F)C(F)(F)C(F)(F)C(F)(F)C(F)(F)F` as the compound, how does the outcome read?
**A.** inactive

**Q.** Which AC50 does the source give for `O=[N+]([O-])c1c(Cl)c(Cl)c(Cl)c(Cl)c1Cl` here?
**A.** 1900 nM (active)

**Q.** With `CCCN(CCC)c1c([N+](=O)[O-])cc(C(F)(F)F)cc1[N+](=O)[O-]` as the compound, how does the AC50 read?
**A.** 1370 nM (active)

**Q.** `CC1(C)C(C=C(Cl)Cl)C1C(=O)OC(C#N)c1ccc(F)c(Oc2ccccc2)c1` (stereo not given) was tested. Which AC50 did it give?
**A.** 7550 nM (active)

**Q.** `CCCN(CCOc1c(Cl)cc(Cl)cc1Cl)C(=O)n1ccnc1` was tested. Which AC50 did it give?
**A.** 128 nM (active)

**Q.** How did the AC50 turn out when `O=S1OCC2C(CO1)C1(Cl)C(Cl)=C(Cl)C2(Cl)C1(Cl)Cl` (stereo not given) was run?
**A.** 980 nM (active)

**Q.** With `CCC(C)Nc1c([N+](=O)[O-])cc(C(C)(C)C)cc1[N+](=O)[O-]` (stereo not given) as the compound, how does the AC50 read?
**A.** 2440 nM (active)

**Q.** How did the AC50 turn out when `CC(C)OC(=O)Nc1cccc(Cl)c1` was run?
**A.** 20000 nM (active)

**Q.** How did the AC50 turn out when `O=C(Nc1ccccc1)Nc1cnns1` was run?
**A.** 5630 nM (active)

**Q.** For `CNC(=O)Oc1ccccc1OC(C)C`, which AC50 is on record?
**A.** 1510 nM (active)

**Q.** Which AC50 does the source give for `CCOC1Oc2ccc(OS(C)(=O)=O)cc2C1(C)C` (stereo not given) here?
**A.** 1440 nM (active)

**Q.** How did the outcome turn out when `COC(=O)c1ccccc1CS(=O)(=O)NC(=O)Nc1nc(OC)cc(OC)n1` was run?
**A.** inactive

**Q.** Which AC50 does the source give for `CCN(CC)C(=O)SCc1ccc(Cl)cc1` here?
**A.** 20000 nM (active)

**Q.** How did the AC50 turn out when `Clc1ccccc1-c1nnc(-c2ccccc2Cl)nn1` was run?
**A.** 3080 nM (active)

**Q.** How did the AC50 turn out when `N#Cc1c(Cl)c(Cl)c(Cl)c(C#N)c1Cl` was run?
**A.** 0.962 nM (active)

**Q.** For `COP(=S)(OC)Oc1ccc(SC)c(C)c1`, which AC50 is on record?
**A.** 4480 nM (active)

**Q.** With `ClC1C(Cl)C(Cl)C(Cl)C(Cl)C1Cl` (stereo not given) as the compound, how does the AC50 read?
**A.** 44.1 nM (active)
